From PubChem BioAssay (NCATS)
“And” between values parts separate entries of the source, which are not always exact repeats. Equal values may be shown once. Unmarked numbers belong to inactive results. Inconclusive results are not listed. A call without a number means that no potency is given here. The source made the active and inactive calls. Unless noted, calls come from the whole dose curve; as a rule, active = well fitted curve in the direction sought with a large enough effect; inconclusive = small, poorly fitted or top-dose-only effect, or another doubt; inactive = no such curve, though single readings can be large; an effect the other way counts as inactive or inconclusive. Numbered stars: 1 amine (or outer) side, 2 acyl side, 3 side chain; on linkers, the order of the positions; unused ones are H or OH. Bridge positions count the residues as written; N and C are the ends. Square brackets hold non-standard residues; d marks the D form. Peptide text beside a SMILES is read from it. I, II: the chains in the order shown. Actinocin(9to1) = Cc1c2oc3c(C)ccc(C(=O)[*:1])c3nc-2c(C(=O)[*:2])c(N)c1=O; NMeV = CN[C@H](C(=O)O)C(C)C; Sar = CNCC(=O)O

Experiments:
[1] = target: Arylsulfatase A (Homo sapiens) (UniProt P15289); assay: qHTS screen for enhancers of Arylsulfatase A (ASA1): LOPAC Validation Assay (AID 720538); conditions: outcome: dose series up to 57.5 µM
Sequence of Arylsulfatase A (Homo sapiens) (P15289 whole entry, looked up): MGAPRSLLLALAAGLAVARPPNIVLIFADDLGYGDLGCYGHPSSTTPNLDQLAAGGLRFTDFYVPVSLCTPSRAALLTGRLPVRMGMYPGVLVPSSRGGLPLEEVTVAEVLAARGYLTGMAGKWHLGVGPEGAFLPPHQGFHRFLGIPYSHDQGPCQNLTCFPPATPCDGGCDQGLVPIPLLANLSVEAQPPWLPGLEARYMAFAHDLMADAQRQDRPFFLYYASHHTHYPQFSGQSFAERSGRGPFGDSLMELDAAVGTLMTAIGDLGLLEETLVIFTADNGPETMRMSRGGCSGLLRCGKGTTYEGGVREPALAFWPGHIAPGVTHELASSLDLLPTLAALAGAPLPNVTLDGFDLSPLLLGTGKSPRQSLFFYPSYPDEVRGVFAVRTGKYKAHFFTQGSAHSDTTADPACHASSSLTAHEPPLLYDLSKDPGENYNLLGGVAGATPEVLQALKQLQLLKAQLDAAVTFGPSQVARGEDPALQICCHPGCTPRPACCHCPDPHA
In short: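 Enhancer assay in patient-derived MLD fibroblasts carrying ASA-I179S: 48 h compound exposure at 37 C, then 14 h room-temperature pNCS turnover (0.5 mM final) in lysis buffer. Read by fluorescence at 525/598 nm after NaOH stop.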

[2] = qHTS for compounds that reverse cellular toxicity of Amyloid beta (A-beta) peptide in yeast: LOPAC Validation Assay (AID 720559)
In short: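 Rescue of A-beta toxicity was scored as yeast growth by 600 nm absorbance after 48 hr at 30 C with compound. Normalization used DMSO (negative) and equimolar ferric chloride plus clioquinol (positive).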

[3] = qHTS for Activators of Parkin Expression: LOPAC Validation Assay (NLuc Reporter) (AID 720572)
In short: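 Compound effects on Parkin promoter activity were measured as NanoLuc luminescence after 24 h at 37 C. The neuronal reporter line also carried FLuc, which was read first. LOPAC compounds were tested at 7 concentrations, with normalization to DMSO (0%) and positive control (100%).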

[4] = target: T1, Hexokinase-4 (Homo sapiens) + Glucokinase regulatory protein (Homo sapiens) (UniProt P35557+Q14397); assay: qHTS assay for inhibitors of recombinant human GCK-GKRP interaction: Diaphorase-coupled assay (AID 743205)
T1 sequence (P35557 whole entry, looked up): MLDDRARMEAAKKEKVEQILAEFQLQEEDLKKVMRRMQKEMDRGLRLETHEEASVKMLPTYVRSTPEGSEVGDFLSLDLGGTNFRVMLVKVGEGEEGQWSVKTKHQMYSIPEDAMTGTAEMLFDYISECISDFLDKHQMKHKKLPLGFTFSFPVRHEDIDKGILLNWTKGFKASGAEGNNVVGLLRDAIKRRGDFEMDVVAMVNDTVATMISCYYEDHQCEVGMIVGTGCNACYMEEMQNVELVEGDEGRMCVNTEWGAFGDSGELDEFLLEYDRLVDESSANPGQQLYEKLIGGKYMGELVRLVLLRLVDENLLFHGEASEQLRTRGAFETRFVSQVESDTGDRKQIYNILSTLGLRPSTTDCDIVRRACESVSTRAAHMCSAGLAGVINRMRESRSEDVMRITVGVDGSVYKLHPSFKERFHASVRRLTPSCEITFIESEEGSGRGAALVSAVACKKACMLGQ
T1 sequence (Q14397 whole entry, looked up): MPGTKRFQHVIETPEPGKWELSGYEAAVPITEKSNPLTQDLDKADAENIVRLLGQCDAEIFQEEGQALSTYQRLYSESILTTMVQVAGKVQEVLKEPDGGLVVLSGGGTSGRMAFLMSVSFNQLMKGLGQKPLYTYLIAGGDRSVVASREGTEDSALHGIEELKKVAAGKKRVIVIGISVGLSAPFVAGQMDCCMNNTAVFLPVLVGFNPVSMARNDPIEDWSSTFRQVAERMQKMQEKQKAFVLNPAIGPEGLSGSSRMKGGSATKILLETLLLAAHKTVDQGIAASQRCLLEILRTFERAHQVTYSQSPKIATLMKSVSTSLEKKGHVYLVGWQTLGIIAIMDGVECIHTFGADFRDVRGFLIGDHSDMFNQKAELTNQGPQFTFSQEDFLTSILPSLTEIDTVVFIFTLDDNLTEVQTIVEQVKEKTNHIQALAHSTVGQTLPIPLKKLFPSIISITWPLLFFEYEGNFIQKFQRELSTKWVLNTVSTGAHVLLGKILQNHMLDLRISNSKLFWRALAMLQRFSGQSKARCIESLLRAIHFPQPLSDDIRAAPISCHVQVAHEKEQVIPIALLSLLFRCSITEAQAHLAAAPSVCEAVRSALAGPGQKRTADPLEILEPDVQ
In short: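 A kinetic fluorescence read (Ex 525/Em 590 nm, every minute for 30 minutes) tracked resorufin from a G6PDH-diaphorase coupled GCK reaction. It contained 10 nM GST-GCK, 10 nM FLAG-GKRP, 5 mM glucose, 0.4 mM ATP in Hepes pH 7.6. Normalized to with/without-enzyme DMSO controls.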

[5] = target: T1, Hexokinase-4 (Homo sapiens) + Glucokinase regulatory protein (Homo sapiens); assay: qHTS assay for inhibitors of recombinant human GCK-GKRP interaction: ADP-Glo assay (AID 743206)
In short: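 Pin-transferred compounds meet a 15 nM GST-GCK/15 nM FLAG-GKRP/2 uM S6P mix (dispense concentrations). ATP is then added to 0.4 mM final with 5 mM glucose, and the reaction runs 60 min at room temperature. ADP is quantified luminescently.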

[6] = target: T1, Hexokinase-4 (Homo sapiens) + Glucokinase regulatory protein (Homo sapiens); assay: qHTS assay for inhibitors of recombinant human GCK-GKRP interaction: HTRF assay (AID 743207)
In short: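 After 60 min equilibration at room temperature with anti-FLAG XL665 and anti-GST antibodies, FRET ratio (665/615 nm, excitation 320 nm) was read. Proteins: GST-GCK and FLAG-GKRP, each 5 nM, plus 2 uM S6P, pH 7.1 buffer; GCK-free wells define minimum signal.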

[7] = qHTS Assay for Identifying Gametocytocidal Compounds (AID 743244); note: potency is the fitted concentration of half-maximal effect;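 for max response: actives lower the fluorescent signal which means gametocytes are killed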; conditions: P. falciparum 3D7 stage III-V gametocytes, alamarBlue, 72 h; max response: stronger effect = lower value
In short: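 Compounds are pinned into medium, gametocytes (stage III–V, 3D7, 20,000 cells/well) added, and plates held 72 h at 37 °C in 5% CO2. AlamarBlue follows for 24 h before fluorescence reading.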

[8] = qHTS assay for environmental chemicals that activate the Aryl hydrocarbon Receptor (AhR) signaling pathway (AID 651777); conditions: 1A2-DRE human hepatoma cells, luciferase, 24 h; activation: stronger effect = higher value; note: nearly all actives have a fitted effect of over 15% in size
In short: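 Following a 24 hr incubation with test chemicals at 37 C and 5% CO2, 1A2-DRE human hepatoma cells received One-Glo reagent; after 30 min at room temperature, luciferase output reflected CYP1A2 induction via AhR.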

[9] = target: Peroxisome proliferator-activated receptor alpha (Homo sapiens) (UniProt Q07869); assay: qHTS assay for small molecule agonists of the peroxisome proliferator-activated receptor alpha (PPARalpha) signaling pathway (AID 651778); conditions: PathHunter PPARalpha complementation, chemiluminescence, 6 h; max response: stronger effect = higher value
Sequence of Peroxisome proliferator-activated receptor alpha (Homo sapiens) (Q07869 whole entry, looked up): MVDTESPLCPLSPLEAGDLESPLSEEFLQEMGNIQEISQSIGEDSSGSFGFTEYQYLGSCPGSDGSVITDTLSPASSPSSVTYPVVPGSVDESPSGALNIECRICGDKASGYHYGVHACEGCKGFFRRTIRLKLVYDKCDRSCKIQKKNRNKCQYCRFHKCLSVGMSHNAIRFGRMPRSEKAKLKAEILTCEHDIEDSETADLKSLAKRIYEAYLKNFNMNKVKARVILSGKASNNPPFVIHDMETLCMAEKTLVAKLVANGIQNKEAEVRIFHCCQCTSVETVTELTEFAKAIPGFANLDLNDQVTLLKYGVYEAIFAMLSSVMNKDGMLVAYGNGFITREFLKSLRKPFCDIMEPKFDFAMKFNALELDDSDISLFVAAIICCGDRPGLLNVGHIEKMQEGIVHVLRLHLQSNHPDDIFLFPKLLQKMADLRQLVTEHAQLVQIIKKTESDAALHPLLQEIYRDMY
In short: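 Chemiluminescence from complemented enzyme reported PPARalpha activation in cells after 6 hr of compound treatment at 37 C. The detection reagent was incubated for 60 min at room temperature, and compounds were scored as agonists.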

[10] = target: Nuclear receptor ROR-gamma (Homo sapiens) (UniProt P51449); assay: qHTS assay for small molecule antagonists of the retinoid-related orphan receptor gamma (ROR-gamma) signaling pathway (AID 651802); note: nearly all actives have a fitted effect of over 60% in size; note: potency is the fitted concentration of half-maximal effect
Sequence of Nuclear receptor ROR-gamma (Homo sapiens) (P51449 whole entry, looked up): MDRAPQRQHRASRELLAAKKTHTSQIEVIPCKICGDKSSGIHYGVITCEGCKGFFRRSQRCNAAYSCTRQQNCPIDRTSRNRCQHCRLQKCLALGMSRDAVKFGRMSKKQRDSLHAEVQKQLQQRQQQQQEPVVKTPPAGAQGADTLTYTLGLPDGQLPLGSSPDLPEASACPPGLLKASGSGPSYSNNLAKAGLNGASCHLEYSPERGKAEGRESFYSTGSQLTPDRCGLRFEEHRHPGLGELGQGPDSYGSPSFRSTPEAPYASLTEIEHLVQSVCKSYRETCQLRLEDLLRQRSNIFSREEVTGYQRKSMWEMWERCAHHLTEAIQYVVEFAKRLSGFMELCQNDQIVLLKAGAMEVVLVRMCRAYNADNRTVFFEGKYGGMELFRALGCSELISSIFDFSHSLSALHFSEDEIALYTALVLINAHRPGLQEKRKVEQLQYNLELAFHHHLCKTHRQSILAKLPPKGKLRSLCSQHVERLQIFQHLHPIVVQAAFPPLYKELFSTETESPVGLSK
In short: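 Steps: cells dispensed; compound or DMSO transferred by pin tool; doxycycline added to induce the ROR response element-driven luciferase; plates held 16hr at 37C; ONE-Glo added and luminescence measured.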

[11] = qHTS assay for small molecule antagonists of the retinoid-related orphan receptor gamma (ROR-gamma) signaling pathway - cell viability counter screen (AID 720652; active = well fitted curve in the direction sought with a large enough effect in the repeat runs; an effect the other way counts as inactive or inconclusive;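 note: compound exposure lasted 16 hr before ATP read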; note: potency is the fitted concentration of half-maximal effect)
In short: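 Steps: seed CHO cells bearing TET-inducible ROR and ROR response element-luciferase; rest 5 hr at 37 C; add compound, then doxycycline; incubate 16 hr; add CellTiter-Glo and read luminescence as ATP-based viability.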

[12] = qHTS assay for small molecule agonists of the antioxidant response element (ARE) signaling pathway measured by Nrf2-dependant transcriptional activity - cell viability counter screen (AID 720653; active = well fitted curve in the direction sought with a large enough effect in the repeat runs; an effect the other way counts as inactive or inconclusive); conditions: ARE-bla HepG2 viability, CellTiter-Glo ATP luminescence, 16 h; stronger effect = lower value
In short: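 Cytotoxicity counter screen: intracellular ATP quantified by CellTiter-Glo luminescence in the same ARE-bla HepG2 plates, after 16 h compound exposure and a 2 h beta-lactamase substrate step.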

[13] = qHTS assay for cell viability of HEK293 cells (AID 743288); conditions: ATP luminescence (CellTiter-Glo), 18 h, stronger effect = lower value; note: nearly all actives have a fitted effect of over 50% in size
In short: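 Readout is luciferase-coupled ATP content (CellTiter-Glo luminescence, 30 min room temperature) as a measure of metabolically competent cells. Parental HEK293 cells were plated 5 h or more before compound addition, then treated 18 h at 37 C.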

[14] = qHTS assay for cell viability of the p53RE-bla HCT-116 cell line (AID 743292); note: nearly all actives have a fitted effect of over 55% in size
In short: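 After plating at 4,000 cells per well and a 5 h rest at 37 C, HCT-116 cells carrying p53RE-bla received test chemicals in DMSO. Sixteen hours later at 37 C, CellTiter-Glo was added and luminescence recorded following 30 min at room temperature.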

With `CNCCC(Oc1ccccc1C)c1ccccc1` (stereo not drawn) the outcome [1] was “inactive”, the outcome [2] was “inactive” and the outcome [3] was “inactive”. For the same compound, the outcome [4] was “inactive”, the outcome [5] was “inactive” and the outcome [6] was “inactive”. It also gave a max response [7] of 9.68%.

For `Nc1ccc(C(=O)O)cc1`, the activation [8] was -0.596%, the max response [9] was 2.41% and the Potency [10] was “inactive”. For the same compound, the Potency [11] was “inactive”, the max response [12] was 2.28% and the max response [7] was -1.31%. The max response [13] was 7.36% and the outcome [14] was “inactive”.

For `CNCCC=C1c2ccccc2CCc2ccccc21`, the outcome [1] was “inactive”, the outcome [2] was “inactive” and the outcome [3] was “inactive”. The outcome [4] was “inactive”, the outcome [5] was “inactive” and the outcome [6] was “inactive”.

With `Oc1ccc(Cl)cc1Sc1cc(Cl)ccc1O` the activation [8] was 6.02%, the max response [9] was 18% and the Potency [11] was “inactive”. For the same compound, the max response [7] was 6.07% and the outcome [14] was “inactive”.

`C[C@H]1C[C@H]2[C@@H]3CCC4=CC(=O)C=C[C@]4(C)[C@@]3(Cl)[C@@H](O)C[C@]2(C)[C@@]1(O)C(=O)CO` gave an activation [8] of 0.38%, a max response [9] of 3.36% and a max response [12] of -20.4%. For the same compound, the max response [7] was 3.92%, the max response [13] was -18.8% and the outcome [14] was “inactive”.

For `CC(C)C[C@H]1C(=O)N2CCC[C@H]2[C@]2(O)O[C@](NC(=O)[C@@H]3C=C4c5cccc6[nH]c(Br)c(c56)C[C@H]4N(C)C3)(C(C)C)C(=O)N12`, the outcome [1] was “inactive”, the outcome [2] was “inactive” and the outcome [3] was “inactive”. For the same compound, the outcome [4] was “inactive”, the outcome [5] was “inactive” and the outcome [6] was “inactive”.

For `Cc1c2oc3c(C)ccc(C(=O)N[C@@H]4C(=O)N[C@H](C(C)C)C(=O)N5CCC[C@H]5C(=O)N(C)CC(=O)N(C)[C@@H](C(C)C)C(=O)O[C@@H]4C)c3nc-2c(C(=O)N[C@@H]2C(=O)N[C@H](C(C)C)C(=O)N3CCC[C@H]3C(=O)N(C)CC(=O)N(C)[C@@H](C(C)C)C(=O)O[C@@H]2C)c(N)c1=O` (I: T[dV]P[Sar][NMeV] / II: T[dV]P[Sar][NMeV]; ester I:1-I:C, II:1-II:C; linker I:N-II:N via Actinocin(9to1)), the activation [8] was 1.62% and 1.67%, the max response [9] was -5.12% and -0.626% and the Potency [10] was 26.6 nM (active). The Potency [11] was 106 nM (active), the max response [12] was -29.7% and -9.89% and the Potency [7] was 70.8 nM (active). The outcome [14] was “inactive”.

With `CN(C)/N=N/c1nc[nH]c1C(N)=O` the activation [8] was 1.65%, the max response [9] was -3.55% and the Potency [10] was “inactive”. The Potency [11] was “inactive”, the max response [12] was -9.97% and the max response [7] was 5.22%. For the same compound, the max response [13] was 4.22% and the outcome [14] was “inactive”.
